# Screening data as filed in PubChem.
# VACV mCherry inh = vaccinia inhibition (mCherry reporter) | Vaccinia virus mCherry reporter infection, fluorescence | Potency, µM (titrated, usually from 36.5 µM), without a hit: at the top dose activity change, negative = inhibition, actives largely listed as inhibitors | 0.63% of 310,000 active; calls by dose curve; tested in A549 cells; note: potency is the fitted concentration of half-maximal effect; % is set by controls: 0 for no effect and ±100 for the full control effect; nearly all actives have a fitted effect of over 35% in size
# LASV entry inh = blocks Lassa virus binding to or entry into cells; AID 540256; Lassa virus pseudotype entry inhibition, cell reporter; Potency, µM (doses to about 37.9 µM), inactives show at the top dose activity change, negative = inhibition, hits mostly inhibitors; 1.2% of 300,000 active; calls by dose curve; tested in HEK293 cells; note: potency is the fitted concentration of half-maximal effect; % is set by controls: 0 for no effect and ±100 for the full control effect; nearly all actives have a fitted effect of over 50% in size
# Cycloheximide cs = counter-screen for Shiga toxin inhibitors: cycloheximide protein synthesis inhibition | cell reporter, cycloheximide protein synthesis inhibition counterscreen | max response, % | 12% of 300,000 active; in the data active = max response mostly above about 13%, no sharp cut-off; inactive = mostly below about 14%; note: read at 38.3 µM for the half of the compounds with a filed dose; 0% is about no effect
# Shiga toxin inh = Shiga toxin inhibition | AID 2315 | inhibition, % at 38.7 µM | 9.2% of 290,000 active | Vero cells, Shiga toxin protein synthesis inhibition reporter; in the data active = inhibition mostly above about 28%, no sharp cut-off; inactive = mostly below about 43%; note: 0% is about no effect
# VACV Venus inh = inhibitors of vaccinia virus (Venus reporter); AID 720580; Potency, µM (top dose mostly 36.5 µM), for the others: top-dose activity change, negative = inhibition, actives largely listed as inhibitors; 0.46% of 330,000 active; Vaccinia virus Venus reporter expression, fluorescence; calls by dose curve; tested in A549 cells; note: potency is the fitted concentration of half-maximal effect; % is set by controls: 0 for no effect and ±100 for the full control effect; nearly all actives have a fitted effect of over 30% in size
# Marburg entry inh = inhibitors of Marburg virus binding or cell entry. Marburg virus pseudotyped entry inhibition, cell reporter. 1.8% of 300,000 active. Potency, µM (series often up to 37.8 µM), without a hit: at the top dose activity change, negative = inhibition, most hits filed as inhibitors; calls by dose curve; tested in HEK293 cells; note: potency is the fitted concentration of half-maximal effect; % is set by controls: 0 for no effect and ±100 for the full control effect
# Numbers without * were called inactive; i = inactive; u = inconclusive; x = no result given; + = active, no number; [ ] = another dose, or the depositor's remark. Shown is part of a subset that was picked to be rich in hits.
SMILES,VACV mCherry inh,LASV entry inh,Cycloheximide cs,Shiga toxin inh,VACV Venus inh,Marburg entry inh
COCC(C)NC(=O)CCc1nnc(C2(c3ccc(Cl)cc3)CCC2)o1 (stereo not drawn),x,x,30.3*,41.2*,x,x
C/C(Cn1nnc([N+](=O)[O-])n1)=N\NC(=O)c1cccc(Cl)c1,u,u,20.2*,43.6*,u,u
CC(=O)Nc1ccc2nc(-c3ccc(Br)o3)[nH]c2c1,-2.2%,u,55.4*,58.0*,-13.5%,4.2%
CCCOC1CCCN(C(=O)c2cc(COc3c(F)cccc3F)on2)C1 (stereo not drawn),-14.6%,22.8%,46.8*,92.8*,-12.1%,1.2%
COc1cccc(NC(=O)C(=O)NCC(c2ccc3c(c2)OCO3)N2CCOCC2)c1 (stereo not drawn),-22.5%,19.6%[46.1 µM],x,x,-6.7%,x
CC(=O)c1c(C)[nH]c(C(=O)CSc2nc3ccccc3c(=O)n2CCCN2CCOCC2)c1C,x,-3.4%,0.3,20.0,x,20.6µM*
O=C(CNCc1ccco1)Nc1ccc(N2CCCCCC2)cc1,-21.3%,-0.2%[46.1 µM],30.1*,35.4,-8.3%,-1.9%[46.1 µM]
O=C(CSc1nnc(-c2ccco2)n1Cc1ccccc1)OC1CCCCC1,-19.8%,0.5%,23.5*,83.9*,-12.9%,u
CC(=O)N1CCC[C@H]1C(=O)N1CCc2c(cnc(C)c2CNC(=O)/C=C/c2cccs2)C1,-2.6%,x,x,x,2.6%,x
CN(C(=O)CSc1nnc2[nH]c(=O)cc(-c3ccccc3)n12)c1ccccc1,i,-1.4%[46.1 µM],x,x,-14.0%,x
CC(=O)c1ccc(S(=O)(=O)N(C)CC(=O)NCC2CCCCC2)cc1,-14.6%,12.9%[46.1 µM],10.7,53.4*,-17.7%,-10.0%[46.1 µM]
COc1cc(NC(=O)CCc2c(C)nc3c4c(C)cc(C)nc4nn3c2C)cc(OC)c1,-21.5%,9.3%[46.1 µM],x,x,u,-4.3%[46.1 µM]
COc1cc(C=C2C(=O)NC(=O)NC2=O)ccc1OCc1ccc([N+](=O)[O-])cc1,-8.5%,3.0%,59.2*,101.7*,-1.0%,54.7%[46.1 µM]
Cc1cc(Oc2ccc(Cl)cc2Cl)nc(C#N)n1,u,x,x,x,-29.6%,x
COc1ccccc1OCc1ccc(C(=O)NN)cc1,-9.9%,-4.9%,-1.6,-13.7,-9.0%,u
COc1cc2nc(N3CCCN(C)CC3)nc(NC3CCCCC3)c2cc1OC,-19.2%,x,x,x,u,x
CN(Cc1ccccc1)C(=O)CCC1CCN(C(=O)CCC(F)(F)F)CC1,-20.6%,u,32.1*,x,-13.3%,0.5%
CCCCCCn1c([C@H](C)O)nc2ccccc21,x,x,x,x,x,-12.5%
CCOC(=O)N1CCN(C(=O)CSc2nnc(-c3cccc(OC)c3)o2)CC1,u,-23.9%,-3.4,26.8,u,-20.4%
CN(C)CCCN(C(=O)c1ccc2c(c1)OCCO2)c1nc2cc3c(cc2s1)OCO3,u,29.0%,1.6,19.1,-19.9%,u
O=S(=O)(c1ccc(F)c(F)c1)N1CCCCCCC1,-18.0%,x,x,x,-2.5%,x
Cc1cccc(CNC(=O)C2CCC(=O)N(CC3CCCCC3)C2)c1 (stereo not drawn),i,x,x,x,-9.7%,x
CN1CCN(CCCN2c3ccccc3Sc3ccc(C(F)(F)F)cc32)CC1,u,12.6µM*,-3.3,-16.4,u,6.51µM*
O=C(CCOc1ccccc1F)N1CCN(c2ccccc2O)CC1,u,-10.5%[46.1 µM],30.7*,70.0*,-11.3%,u
Nc1nc(CSCCO)nc(Nc2ccccc2)n1,-10.5%,0.5%,14.8,7.4,-9.5%,16.1%
O=C(Nc1ccccc1Oc1cccnc1)C1CCCN(C/C=C/c2ccccc2)C1 (stereo not drawn),-0.4%,-6.7%,4.4,30.5,-21.4%,u
O=C(NC[C@@H]1CCCN2CCCC[C@H]12)c1cnn(-c2nccc(-c3ccco3)n2)c1C1CC1,-7.2%,x,x,x,7.7%,x
Cc1ccc(NC(=O)c2oc3ccccc3c2NC(=O)c2ccc3c(c2)OCO3)cc1,x,12.8%,11.6*,32.7*,x,-2.8%
CC(=O)c1cccc(Nc2nc(-c3sc(C)nc3C)cs2)c1,-18.9%,u,11.6*,20.1,u,u
